Sampled rows, rich in hits. Any-hit rate of the full collection: about 4.1%.
PTK2B oligo ant – antagonists of Pyk2 self-association, primary screen, Q293 cells, FERM NanoBiT luminescence, HTS. stronger effect = lower value. z-score (the deposit names both 25 µM and 10 µM). 99,000 tested, 0.83% active. AID 1347419, 2020;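 active = Z-score of -3 or lower, scaled per plate to the spread of control and sample wells; inactive = z-score above -3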;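 note: negative z-score means lost luminescence so less FERM oligomerization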
Target sequence (Q14289 whole entry, looked up): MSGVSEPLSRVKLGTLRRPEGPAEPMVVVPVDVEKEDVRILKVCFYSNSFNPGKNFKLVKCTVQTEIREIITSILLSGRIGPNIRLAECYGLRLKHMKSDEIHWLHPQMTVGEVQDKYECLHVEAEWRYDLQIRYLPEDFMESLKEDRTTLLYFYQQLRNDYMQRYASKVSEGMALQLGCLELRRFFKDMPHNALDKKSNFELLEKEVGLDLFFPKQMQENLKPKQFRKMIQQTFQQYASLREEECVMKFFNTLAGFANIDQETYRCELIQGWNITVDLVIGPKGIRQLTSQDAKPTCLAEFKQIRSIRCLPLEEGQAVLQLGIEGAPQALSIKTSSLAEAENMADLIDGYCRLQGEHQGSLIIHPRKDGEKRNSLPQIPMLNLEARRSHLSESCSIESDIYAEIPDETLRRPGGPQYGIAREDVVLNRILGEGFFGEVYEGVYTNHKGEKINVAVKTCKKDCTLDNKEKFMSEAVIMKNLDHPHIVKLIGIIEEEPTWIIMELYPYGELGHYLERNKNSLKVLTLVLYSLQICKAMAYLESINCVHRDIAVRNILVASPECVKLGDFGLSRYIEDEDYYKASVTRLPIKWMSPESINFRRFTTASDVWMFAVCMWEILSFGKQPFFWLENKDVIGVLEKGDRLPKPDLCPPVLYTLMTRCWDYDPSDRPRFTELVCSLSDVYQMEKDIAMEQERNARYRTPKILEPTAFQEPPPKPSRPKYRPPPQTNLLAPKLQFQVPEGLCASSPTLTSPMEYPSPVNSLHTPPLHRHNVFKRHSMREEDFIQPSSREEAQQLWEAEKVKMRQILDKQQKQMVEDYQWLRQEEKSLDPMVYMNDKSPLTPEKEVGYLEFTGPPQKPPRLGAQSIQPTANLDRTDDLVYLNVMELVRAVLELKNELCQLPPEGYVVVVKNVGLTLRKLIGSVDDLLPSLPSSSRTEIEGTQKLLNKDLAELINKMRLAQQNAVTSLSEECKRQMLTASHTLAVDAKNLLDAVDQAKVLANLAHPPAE
MRP resist rev – reversal of MRP1-mediated doxorubicin resistance, primary screen, H69AR cells, doxorubicin co-treatment. H69AR cells + 2 uM doxorubicin, CellTiter-Glo, 72 h. 85,000 tested, 0.04% active. AID 602, 2007. differential viability (reversal), % at 10 µM;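 active = viability drop by adding the cancer drug above about 55%, with treated viability meeting a 40% cutoff, limit read from the data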;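 note: viability without doxorubicin minus viability with 2 µM doxorubicin for each compound; larger differential means the compound sensitizes cells more to doxorubicin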
Cav32 inh – Cav3.2 calcium influx blockers – cell-based, Fluo-4 calcium fluorescence, FDSS, MLSMR library, primary screen. Cav3.2-expressing cells; stronger effect = lower value. Voltage-dependent T-type calcium channel subunit alpha-1H (Homo sapiens), O95180. 100,000 tested, 4% active. AID 449739, 2010. B-score at 10 µM;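 active = single-dose well whose peak fluorescence ratio is a statistical outlier from its plate by either plate-standardised score or position-corrected B-score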
CD11b adhes enh – enhancers of CD11b/CD18 adhesion to fibrinogen, primary screen, K562 cells, luminescence; ATPlite luminescence; activation, % at 10 µM; 93,000 tested, 0.07% active;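 active = 10 µM primary screen giving 50% or more activity, confirmed by 40% or more on retest at that dose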
CD11b adhes inh – inhibitors of CD11b/CD18 adhesion to fibrinogen, primary screen, K562 cells, luminescence | ATPlite luminescence; Mn2+ added to activate the integrin | 93,000 tested, 0.54% active | Integrin beta-2 (Homo sapiens) + Integrin alpha-M (Homo sapiens), P05107+P11215 | inhibition, % at 10 µM;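 active = primary inhibition of 50% or more at 10 µM, then 40% or more on retest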
MRP-1 activ – H69AR viability gain despite doxorubicin, primary screen, MRP-1 activator project, H69AR cells, CellTiter-Glo; viability rescue; viability increase, % at 10 µM; 140,000 tested, 0.61% active;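 active = viability gain under doxorubicin at or above a set limit, the compound median plus 3 SD, cut at about 4.7% in these data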;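 note: MRP-1 overexpressing cells given doxorubicin 25 µM after compound pretreatment; 18-22 h compound pretreatment then 72 h with doxorubicin before readout; 0% = doxorubicin-only wells and 100% = vehicle-treated cells without doxorubicin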
* marks the source's active call; other numbers are inactive results; . = no result given.

SMILES	PTK2B oligo ant	MRP resist rev	Cav32 inh	CD11b adhes enh	CD11b adhes inh	MRP-1 activ
Cc1cc(C)nc(SCc2nnc(SCC(=O)Nc3c(C)cccc3C)o2)n1	0.24	7.7	0.669	.	.	-0.6
CCN1CCN(S(=O)(=O)c2cc(OCC(=O)NC3CCCCC3)c(C)cc2Cl)CC1	1.38	10.9	1.33	-5.3	58.5*	-0.8
COc1ccc(Cl)cc1NC(=O)CN(C1CCCCC1)S(C)(=O)=O	-0.96	-16.8	-4.31*	3.3	-6.2	-3.4
O=C(O[C@H]1[C@H](Oc2ccccc2COC(=O)C2(O)C=CCCC2=O)O[C@H](CO)[C@@H](O)[C@@H]1O)c1ccccc1 (stereo partly specified)	.	.	-4.45*	.	.	.
C[C@]12CC[C@@H]3c4ccc(O)cc4CC[C@H]3[C@@H]1C[C@@H](O)[C@@H]2O	.	.	-4.57*	.	.	-0.5
Cc1ccc(C(=O)NCCSc2ccc(Cl)cc2)cc1S(=O)(=O)Nc1ccccc1	-1.55	.	-2.78	.	.	-5.1
Cc1oc(C(=O)Nc2ccc(C(=O)O)cc2)cc1COc1ccccc1	1.27	1.6	.	-2.9	-6.7	7.2*
Oc1ccc(Cl)cc1/C=N/c1nccs1	-0.2	-9.4	-3.4*	-0.5	1.0	-4.4
O=c1cc(Cl)c(-c2ccccc2)n[nH]1	-0.43	-2.9	-1.03	-2.9	-1.1	-3.8
c1cncc(-c2nnc3sc(C4CCCCC4)nn23)c1	0.89	21.8	3.23*	0.8	-10.9	-1.5
CC(C)[C@H](NC(N)=O)C(=O)Nc1ccc2c(c1)CCC2	-0.35	.	0.0717	7.3	-5.9	0.7
C[C@]1(C(=O)NCCCNc2ncc(C(F)(F)F)cc2Cl)C=C[C@@H](Cc2ccccc2)N1C(=O)c1ccccc1	.	.	-0.493	.	.	-4.3
O=S(=O)(Nc1nnc(-c2ccccc2)s1)c1ccc(Cl)cc1	-1.59	3.2	.	-9.5	86.1*	-1.1
O=C(CN1CCC(C(=O)c2ccc(F)cc2)CC1)Nc1ccc(F)cc1	1.26	2.2	-5.37*	.	.	-4.9
CCc1ccc(/C=N/NC(=O)c2cc(C3CC3)nc3ccc(Br)cc23)s1	-1.93	.	-5.22*	-5.6	17.6	-4.8
CCOC(=O)c1cnc(SCC(=O)c2ccc(C)cc2)nc1N	1.05	14.1	-0.251	.	.	-0.2
Cc1ccc(NCc2nnc(SCCN3CCCCC3)n2CC2CCCO2)cc1Cl (stereo unspecified)	0.29	13.6	-1.26	-1.6	2.1	-5.5
Cc1cc(C(=O)Nc2c(C)n(C)n(-c3ccccc3)c2=O)c2ccccc2n1	0.01	-6.4	-0.245	3.1	-1.6	-2.1
COc1cnn(-c2cc(Oc3ccc(C)cc3)ncn2)c(=O)c1Cl	-0.83	.	0.417	-5.8	1.5	0.8
Cc1nc(CS(=O)(=O)c2ccccc2)cc(Sc2ccccc2Cl)n1	1.49	.	.	-3.3	-11.5	-0.8
COc1ccc(N2CCN(CC(=O)Nc3cccc(S(=O)(=O)N4CCOCC4)c3)CC2)cc1	.	.	.	.	.	-1.0
Cc1nn(-c2ccccc2)c(C)c1C(=O)OCC(=O)NC(=O)NC1CCCC1	-3.39*	-11.6	-1.16	-1.3	-13.3	-2.8
CCCc1nc(SCc2ccccn2)c2c(=O)n(C)c(=O)n(C)c2n1	.	-4.8	-0.411	-2.2	-1.9	1.9
O=[N+]([O-])c1ccc(OC/C=C2\Oc3ccc([N+](=O)[O-])cc3C2N2CCOCC2)cc1 (stereo unspecified)	0.7	.	-2.15	-1.6	6.2	-1.6
O=C1c2[nH]nc(-c3ccccc3O)c2C(c2ccc(F)cc2)N1Cc1ccco1 (stereo unspecified)	-2.58	-4.5	-4.46*	1.5	2.7	-1.4
SMILES	PTK2B oligo ant	MRP resist rev	Cav32 inh	CD11b adhes enh	CD11b adhes inh	MRP-1 activ
COc1cc(/C=C/C(=O)Nc2cc(C(F)(F)F)ccc2Cl)cc(OC)c1OC	-1.19	.	-5.21*	.	.	0.5
Fc1ccc(Br)cc1C1C=C(c2ccc(Br)s2)Nc2ncnn21 (stereo unspecified)	1.63	-18.9	-2.85*	15.7	39.7	-2.4
Cc1ccc(S(=O)(=O)N2CCCN(S(=O)(=O)c3ccc4c(c3)OCCO4)CC2)cc1	-3.01*	-17.5	-0.618	0.7	8.0	0.0
O=[N+]([O-])c1ccc(Cl)cc1Sc1cccc2cccnc12	-0.61	6.0	-0.767	.	.	0.6
Cc1nc(NS(=O)(=O)c2ccc(Br)cc2)c2c3c(sc2n1)CCC3	-2.66	-6.5	-4.61*	-10.9	92.7*	0.6
CC(C)OC(=O)CSc1nnc(CNc2nc(-c3ccccc3)cs2)n1C	1.01	4.2	-0.57	-0.4	0.2	-0.9
CC(=O)c1ccc(-n2nnnc2SCC(=O)Nc2cccc(NC(=O)c3ccco3)c2)cc1	-0.4	0.1	-0.687	.	.	-1.6
Clc1ccc(CSc2nnc(Cn3cnc4ccccc43)o2)cc1	-0.14	10.9	-4.71*	-7.8	69.2	-0.6
C=CCn1c(N2CCCCCC2)nc2c1c(=O)[nH]c(=O)n2C	-1.04	-11.8	0.629	7.6	-33.7	-3.0
COc1cc(C)c(Br)cc1S(=O)(=O)NCc1ccccc1	2.4	.	0.251	6.2	-16.8	-0.5
CC1(C)CC(=O)C(C(C2=C(O)CC(C)(C)CC2=O)c2ccco2)C(=O)C1 (stereo unspecified)	1.06	.	-0.0981	.	.	-2.2
CS(=O)(=O)N(CC(=O)Nc1cccc(F)c1)Cc1ccccc1	-0.49	-2.4	-0.234	2.9	-11.2	-1.4
COCCOC(=O)c1c(C)oc2ccc(NS(=O)(=O)c3ccc(C(=O)O)cc3)cc12	-0.37	3.4	-0.0282	-3.1	-6.7	-2.4
Cc1cc(C(F)(F)F)nc(NCc2ccc(F)cc2)n1	-1.16	12.0	-5.37*	-5.0	4.4	-3.0
CC(C)=CCCC1(C)C=Cc2c(c(C)cc3c2[nH]c2cc(O)ccc23)O1 (stereo unspecified)	.	.	-0.204	.	.	.
O=C(NC(=S)Nc1ncccn1)c1ccccc1Cl	.	.	.	.	.	0.9
Cc1cc2cc(CNC(=O)c3ccc(Br)o3)ccc2[nH]1	.	11.0	-6.04*	.	.	.
Cc1ccc(S(=O)(=O)CC(=O)Nc2nc(-c3ccccc3)cs2)cc1	0.64	7.9	-7.22*	3.5	23.4	-3.7
Cc1cc(C)cc(OCC(=O)N2N=C(C(F)(F)F)CC2(O)C(C)(C)C)c1 (stereo unspecified)	0.53	-7.0	-4.29*	.	.	-1.3
Cc1nn(Cc2ccc(Cl)cc2Cl)c(C)c1NC(=O)c1ccc(COc2cc(Cl)ccc2Cl)o1	-0.13	.	-5.17*	.	.	5.6*
O=C(c1c(O)c2ccccc2oc1=O)C1CCCCC1	0.67	-12.3	-0.638	-2.2	-7.2	-0.2
